Screens: PubChem BioAssay, several laboratories
HIF-2a block: HIF-2a inhibition. 786-0 RCC cells HIF-2a reporter, luciferase luminescence, overnight. inhibition, % at 18.8 µM. actives 0.72% (n = 360,000);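 active means inhibition of the luminescence signal of 40% or more relative to plate controls, in a single-dose primary screen at 18.75 µM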
CF NFkB inh: blocks PAF-induced NF-kB reporter in cystic fibrosis cells; inhibition, % at 5 µM; actives 0.86% (n = 360,000); KKLEB NF-kB-GFP reporter, GFP fluorescence overnight; AID 588850;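 active means at least 50% inhibition at 5 µM, scaled per plate between neutral and stimulator controls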;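 further: PAF is a Pseudomonas aeruginosa culture filtrate used as stimulus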
KKLEB cytotox: CF airway cell cytotoxicity counter-screen. KKLEB CF airway cells viability, ATPlite luminescence, overnight; stronger effect = lower value; cells stimulated with P. aeruginosa culture filtrate. activity change (cytotoxicity), % at 5 µM. actives 0.36% (n = 360,000);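 active means corrected activity change at or below -50% at 5 µM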
Peg3 prom inh-1: reduces Peg3 promoter-driven luciferase expression in HeLa | HeLa PEG-Prom luciferase reporter, luminescence, overnight | inhibition, % at 20 µM | actives 1.7% (n = 360,000) | AID 588405;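 active means inhibition of at least 50% at 20 µM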
MITF TRPM1 inh: reduces MITF-dependent TRPM1 promoter luciferase signal | SK-MEL-5 TRPM1 promoter luciferase, 24 h | actives 0.83% (n = 330,000) | inhibition, % at 12.5 µM;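 active means mean inhibition across replicates of 60% or more, whatever share of single replicates reaches that level; inconclusive means some that reach 60%, reason not given; inactive means mean inhibition across replicates below 60%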
ABHD5-PLIN5 inh: blocks binding of human ABHD5 to perilipin-5; inhibition, % at 4 µM; Split G. princeps luciferase complementation, luminescence, 4 h; actives 0.78% (n = 360,000); AID 602281; Q00G26+Q8WTS1;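 active means inhibition above the mean inhibition across every tested compound plus 3 SD, cut at about 22% in these data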
Target sequence (Q00G26 whole entry, looked up): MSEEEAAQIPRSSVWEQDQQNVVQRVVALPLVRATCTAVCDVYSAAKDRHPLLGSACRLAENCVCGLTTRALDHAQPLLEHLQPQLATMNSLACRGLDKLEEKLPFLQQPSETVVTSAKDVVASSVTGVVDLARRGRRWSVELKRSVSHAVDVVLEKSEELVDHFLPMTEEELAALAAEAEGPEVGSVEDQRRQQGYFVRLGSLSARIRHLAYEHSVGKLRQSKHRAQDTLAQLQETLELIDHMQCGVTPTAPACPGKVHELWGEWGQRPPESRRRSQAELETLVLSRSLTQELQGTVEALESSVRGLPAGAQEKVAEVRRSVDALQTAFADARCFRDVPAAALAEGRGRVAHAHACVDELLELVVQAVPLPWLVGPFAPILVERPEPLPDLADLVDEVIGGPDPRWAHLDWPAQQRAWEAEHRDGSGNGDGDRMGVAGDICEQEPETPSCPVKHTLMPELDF
Target sequence (Q8WTS1 whole entry, looked up): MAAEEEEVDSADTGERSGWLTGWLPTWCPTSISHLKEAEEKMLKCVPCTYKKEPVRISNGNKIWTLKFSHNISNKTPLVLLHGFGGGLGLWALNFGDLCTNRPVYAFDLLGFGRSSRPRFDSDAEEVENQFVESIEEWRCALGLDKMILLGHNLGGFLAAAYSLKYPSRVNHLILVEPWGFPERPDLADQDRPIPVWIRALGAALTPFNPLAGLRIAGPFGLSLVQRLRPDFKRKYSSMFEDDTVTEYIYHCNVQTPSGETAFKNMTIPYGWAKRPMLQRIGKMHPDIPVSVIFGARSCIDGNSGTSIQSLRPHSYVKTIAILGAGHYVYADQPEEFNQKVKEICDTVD
Peg3 prom inh-2: confirmation of Peg3 promoter inhibitors; shares compounds with Peg3 prom inh-1; HeLa PEG-Prom luciferase reporter, luminescence, overnight; inhibition, % at 20 µM; actives 84% (n = 1,300);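 active means at 20 µM dose, 40% or more inhibition averaged across four replicates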
Hits are given with their value; . = inactive; ? = inconclusive; / = not tested or not shown. An excerpt weighted towards active compounds, which were near 3.1% of everything screened.

SMILES	HIF-2a block	CF NFkB inh	KKLEB cytotox	Peg3 prom inh-1	MITF TRPM1 inh	ABHD5-PLIN5 inh	Peg3 prom inh-2
C=CCn1c(=NC(=O)c2ccc(S(=O)(=O)N3CCc4ccccc4C3)cc2)sc2cc(S(N)(=O)=O)ccc21	.	.	.	72	.	.	.
Fc1ccc([C@@H]2CCNC[C@H]2COc2ccc3c(c2)OCO3)cc1	.	.	.	66.0	?	.	62.3
COc1ccc(C2NC3=C(CCC3)C3(C#N)C4(N=C(N)C23C#N)OCCO4)cc1 (stereo not given)	.	.	.	67	.	.	.
CC(=O)c1c2c3c(c(Br)ccc3n(C)c1=O)C(=O)c1ccccc1-2	.	.	.	.	.	.	/
COc1cc(/C=C2\SC(=S)N(CCC(=O)N3CCCCC3)C2=O)cc(OC)c1OC	.	.	.	67.8	.	.	47.1
CC1CCCCN1CCNC(=O)c1ccc2c(=O)n(Cc3ccc(Cl)cc3)c(=S)[nH]c2c1 (stereo not given)	.	.	.	101.7	.	.	97.6
COc1ccccc1CCNC(=O)c1cc(-c2ccncc2)nc2ccc(Br)cc12	.	.	.	60	.	.	.
CCN(CC)CCNC(=O)c1cccc(NC(=O)C(=O)c2cc(Br)ccc2NC(C)=O)c1	.	.	.	.	.	.	/
COc1ccccc1N1CCN(C(=O)c2sc3ncnc(N4CCN(c5ccccn5)CC4)c3c2C)CC1	.	.	.	84	.	.	74
CS(=O)(=O)N(CC(=O)NCCc1ccccc1)c1cccc([N+](=O)[O-])c1	.	.	.	.	.	.	/
CCN(C(=O)COC(=O)c1ccc2[nH]c(C)c(C)c2c1)c1c(N)n(Cc2ccccc2)c(=O)[nH]c1=O	.	.	.	.	.	.	/
CN1CCN(CCNC(=O)c2ccc3nc(-c4ccc(F)cc4)c(-c4ccc(F)cc4)nc3c2)CC1	.	.	.	74	89	.	90
COc1ccc(C(=O)NC(=O)Nc2cc(C)ccn2)cc1	.	.	-54.9	72.4	70.2	.	.
CCOC(=O)c1c(NC(=O)COc2ccccc2F)sc2c1CC(C)(C)NC2(C)C	.	.	.	85.5	71.2	.	79.9
O=C(CCN1C(=O)/C(=C/c2cccs2)SC1=S)N1CCCCC1	.	.	.	112.1	.	.	91.6
CCOC(=O)c1c(NC(=O)c2ccc(S(=O)(=O)N3CCOCC3)cc2)sc2c1CC(C)(C)NC2(C)C	.	.	.	53.4	.	.	.
Cc1ccc(S(=O)(=O)N(C)C)cc1NC(=O)c1cncc(Br)c1	.	.	.	54.7	.	.	69.2
COc1cc2c(cc1OC)C(SC)=NC1(CCCC1)C2	.	.	.	64.3	87.3	.	.
CN(C)c1ccc(C=c2c3ccccc3n3c2cc(-c2ccccc2)[n+]3C)cc1	90	.	.	104	95	.	98
COc1ccc(N(Cc2cc3ccccc3[nH]c2=O)S(=O)(=O)c2ccc(OC)cc2)cc1	.	.	.	.	.	.	/
COc1ccc(NC(=S)N(CCCN2CCC(C)CC2)Cc2cccs2)cc1Cl	.	.	.	.	.	.	/
CC(C)C[C@H]1CN([C@@H](CC(C)C)CN2CCCC2CN2C(=S)NC[C@@H]2Cc2ccccc2)C(=S)N1CCc1ccccc1 (stereo not given in full)	.	/	/	/	/	.	/
C=Cn1cc[n+](CC(=O)c2ccc(-c3ccccc3)cc2)c1	.	.	.	.	.	.	/
Cc1ccc(S(=O)(=O)CCSC(=N)N)cc1	.	.	.	55	.	.	47
Cc1ccc(S(=O)(=O)N2CCCCC2)cc1C(=O)N(C)CC(=O)Nc1ccc(Cl)c(C(F)(F)F)c1	.	.	.	53	.	.	56
SMILES	HIF-2a block	CF NFkB inh	KKLEB cytotox	Peg3 prom inh-1	MITF TRPM1 inh	ABHD5-PLIN5 inh	Peg3 prom inh-2
Cc1cc(Br)ccc1NC(=O)CN(C)C(=O)C1CCN(C(=O)c2ccc(F)cc2)CC1	.	.	.	.	.	.	/
Cc1ccc(Oc2ccc(NC(=O)Cn3ccsc3=N)cc2)cc1	.	.	.	53	.	.	.
C=CCN=C1NN=C(c2cc(C)n(CC=C)c2C)CS1	58	.	.	74	84	.	82
COc1ccc2c(c1)[nH]c1c(=O)n(/N=C/C3C(C)C=C(C)CC3C)c(=O)[nH]c12 (stereo not given)	.	.	.	58.5	.	.	45.4
COc1cc2c(cc1OC)CN(CC(=O)Nc1ccc(F)cc1)C(C(=O)O)C2 (stereo not given)	.	.	.	.	.	.	/
COc1ccccc1/C=N\NC(=O)c1ccc(COc2ccc(C)c(C)c2)o1	.	.	.	.	.	.	/
COc1ccc(-c2cc(-c3nnc(COC(=O)c4ccc(O)cc4)o3)c3ccccc3n2)cc1OC	.	.	.	52	.	.	.
CC1CCc2cc(F)ccc2N1C(=O)CSc1nnc2c(n1)[nH]c1ccc(F)cc12 (stereo not given)	.	.	.	100	.	.	.
CCCCn1c(-c2sccc2C)n[nH]c1=S	.	.	.	.	.	.	/
O=C(/C=C/Nc1ccccc1Br)c1ccccn1	85	.	.	90	76	.	87
Clc1ccc2[nH]cc(-c3nnnn3-c3ccc4ccccc4c3)c2c1	.	.	.	.	.	.	/
COc1ccc2c(c1)C=C([C@@H]1C[C@H]3CN(c4ccccc4)C(=O)[C@]34CCCN14)CO2	.	.	.	71	.	.	53
NC1=NC[C@H](Cc2ccccc2)N1CCc1cc(C(F)(F)F)cc(C(F)(F)F)c1	.	.	.	85	.	.	53
O=C(Nc1nc(-c2cccs2)cs1)c1ccco1	.	.	.	.	.	.	/
NC(=O)c1cc(S(=O)(=O)NCCc2ccc(S(N)(=O)=O)cc2)cs1	.	.	.	.	.	.	/
C/C(=N\OCC(=O)Nc1c(C)cc(C)cc1C)c1ccc2c(c1)OCCO2	.	.	.	.	.	.	/
CC(C)(C)c1ccc(C(=O)N2CCN(Cc3ccccc3)CC2)cc1	.	.	.	.	/	.	/
O=C(NCC1CCN(Cc2ccc(F)cc2)CC1)C1CCCN(c2ncnc3c2nc2n3CCCCC2)C1 (stereo not given)	.	.	.	.	.	.	/
COCCC(=O)Nc1ccc2c(c1)CN(C(=O)c1ccc(CSC)o1)CC2	.	.	.	.	.	.	/
CCCCn1c(=O)[nH]c(=O)c2c1nc(-c1cc(Br)c(OCC)c(OC)c1)n2C	.	.	.	.	.	.	/
CCOC(=O)c1ccc(NC(=O)c2nc[nH]c2C(=O)NC)cc1	.	.	.	.	.	.	/
O=c1cc2oc3cc(O)c(O)cc3c(-c3ccccc3[N+](=O)[O-])c-2cc1O	.	.	.	60	.	.	75
Cc1cc(C(C)(C)C)nc2[nH]n(-c3ccccc3)c(=O)c12	.	.	.	.	.	.	/
CCOc1ccc(-n2ccn(CC(=O)NCCc3ccccc3)c(=O)c2=O)cc1	.	.	.	.	.	.	/
